Screening data (PubChem BioAssay)
phage Ecoli inh – E. coli growth loss with phage present; growth absorbance; inhibition, % at 11.9 µM; 0.26% of 360,000 active; AID 651602; in the data active = inhibition above about 11%
E coli growth-1 – bacterial growth inhibition, counter-screen for AddAB inhibitors | E. coli V3065 growth, OD600 absorbance, 18 h | inhibition, % at 11.9 µM | 0.27% of 330,000 active;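 active = inhibition above the campaign's mean inhibition across all tested compounds plus 3 SD, cut at about 9.9% in these data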;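 note: uninfected addAB+ strain grown without phage in ampicillin broth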
AddAB inh – less growth of phage-infected E. coli with AddAB; AID 435030; 0.29% of 330,000 active; E. coli expressing H. pylori AddAB, absorbance growth; inhibition, % at 11.9 µM; in the data active = inhibition above about 12%
E coli growth-2 – blocks Escherichia coli growth; OD600, 23 h; hits give low values; 0.21% of 330,000 active; AID 1053175; OD600 absorbance (test concentration not listed);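 active = OD600 absorbance below the run mean of sample wells minus 3.6 SD, in any replicate, cut at about 0.56 in these data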
Tat export inh – inhibitors of E. coli Tat protein transport; E. coli MC4100 TorA-mCherry Tat export, fluorescence; inhibition, % at 10 µM; 0.036% of 340,000 active; AID 488895;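 active = mean replicate inhibition at least 50% and at least half of replicates individually reaching 50%; inconclusive = only one of the two criteria met; inactive = neither criterion met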;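 note: exported cargo escapes ClpAP degradation while cytoplasmic cargo is degraded and loses fluorescence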
Calb FLC – affects C. albicans growth with fluconazole | C. albicans CaCi-2 (fluconazole-resistant clinical isolate) + fluconazole, Alamar Blue growth, 48 h | growth inhibition, % (no concentration beside the values) | 0.57% of 300,000 active;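 active = growth inhibition above about 58% in most replicates, limit read from the data, passing the limit was not always enough; inconclusive = exactly half the replicates above a set limit; inactive = most replicates below a set limit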;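 note: all wells also contain fluconazole at 8 µg/ml as a sub-toxic cotreatment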
AddAB conf – growth loss of T4-infected E. coli expressing H. pylori AddAB, confirmed. shares compounds with AddAB inh. E. coli V3065 expressing H. pylori AddAB, T4 phage, OD; T4 phage with gene 2 nonsense mutations. inhibition, % at 11.9 µM. 64% of 880 active. AID 488942;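 active = mean inhibition above a set limit taken from the earlier primary screen, cut at about 13% in these data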;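 note: higher means less bacterial growth since AddAB block lets phage replicate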
RecBCD counter – AddAB counter-screen: growth loss of RecBCD+ E. coli infected with mutant T4 phage; inhibition, % at 11.9 µM; E. coli V66 + mutant T4 phage, OD growth; 73% of 880 active; shares compounds with AddAB inh;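 active = mean inhibition above the mean of solvent-only control wells plus 3 SD, cut at about 4% in these data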;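 note: optical density read after an 18 h incubation at 37 °C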
bact viab count – counter-screen for AddAB inhibitors: inhibitors of bacterial viability; shares compounds with AddAB inh; absorbance (AddAB counterscreen); AID 488956; 35% of 880 active; inhibition, % at 11.9 µM; in the data active = inhibition above about 25%
Each line names hits and unclear results; the compound was inactive in the other large screens (follow-up assays come after a bar, where shown); ! = a repeat was not active. Most compounds without a hit are left out; they make up all but 0.9% or so of the library.

Cc1cccc(-c2cc(=O)c(C(=O)O)cn2-c2ccc(F)cc2F)c1	none
O=C1/C(=C\c2cc([N+](=O)[O-])ccc2O)SC(=S)N1Cc1ccc(Cl)cc1	Calb FLC 86
CN(C)C1=NCC(Cc2ccccc2)N1CCCC1CCCCC1 (stereo not drawn)	none (no result: phage Ecoli inh, E coli growth-1, AddAB inh, Tat export inh, Calb FLC)
Cc1cc(Cl)ccc1NC(=O)CCC(=O)N/N=C/c1cc([N+](=O)[O-])ccc1O	none (no result: E coli growth-2)
CCCC(=O)NC(c1ccccc1OC)c1ccc2cccnc2c1O (stereo not drawn)	E coli growth-1 31, AddAB inh 34, Calb FLC 101 (no result: phage Ecoli inh) | AddAB conf 30 | RecBCD counter 26 | bact viab count inactive
O=C(CN1CCCc2ccccc21)N/N=C/c1ccccc1	none (no result: E coli growth-2)
CC(C)(C)OC(=O)CCC(C(=O)N1CCN(C(=O)OC(C)(C)C)CC1)n1cc(C(Cc2ccc(O)cc2)NC(=O)OC(C)(C)C)nn1 (stereo not drawn)	none (no result: phage Ecoli inh, E coli growth-1, AddAB inh, Tat export inh, Calb FLC)
Cc1ccc2cc(C=C(C#N)C#N)c(N3CCCCC3)nc2c1	Calb FLC 58
COc1cccc(C(=O)Nc2nnc(-c3cccs3)o2)c1	AddAB inh 12 | AddAB conf inactive | RecBCD counter 5.7 | bact viab count inactive
COc1cccc(C=NNc2ncnc3scc(-c4ccccc4)c23)c1OC	none (no result: phage Ecoli inh, E coli growth-1, AddAB inh, Tat export inh, Calb FLC)
NC1=NCC(Cc2ccccc2)N1CCc1cccc(F)c1 (stereo not drawn)	none (no result: phage Ecoli inh, E coli growth-1, AddAB inh, Tat export inh, Calb FLC)
Cn1cc(S(=O)(=O)N2CCOCC2)cc1C(=O)NCCc1ccccc1	E coli growth-1 99, AddAB inh 99 (no result: phage Ecoli inh) | AddAB conf inactive | RecBCD counter inactive | bact viab count inactive
NC1CCN(c2nc3c(cc2F)c(=O)c(C(=O)O)cn3-c2ccc(F)cc2F)C1 (stereo not drawn)	phage Ecoli inh 101, E coli growth-1 102, AddAB inh 101, E coli growth-2 0.07, Tat export inh 72 (no result: Calb FLC) | AddAB conf 97 | RecBCD counter 100 | bact viab count 100
COc1ccc(C=CC(=O)Oc2cccc(C=NNC(=O)COc3c(C)cccc3C)c2)cc1	none (no result: phage Ecoli inh, E coli growth-1, AddAB inh, Tat export inh, Calb FLC)
O=C(CSc1ccc(-c2ccccn2)nn1)Nc1ccc(F)c(F)c1	E coli growth-1 14, AddAB inh 14 | AddAB conf inactive | RecBCD counter 9.7 | bact viab count inactive
NC(CCN1CCCCC1)=NO	none (no result: phage Ecoli inh, E coli growth-1, AddAB inh, Tat export inh, Calb FLC)
CCCC(=O)NC(c1ccc(OC)c(OC)c1)c1c(O)ccc2ccccc12 (stereo not drawn)	none
COc1cc(C(=O)Oc2c(CN3CCOCC3)cc(Cl)c3cccnc23)cc(OC)c1OC	Calb FLC 94 (no result: phage Ecoli inh)
Nc1[nH]c(=O)ncc1-c1ccc([N+](=O)[O-])cc1	none (no result: E coli growth-1, AddAB inh, E coli growth-2, Tat export inh, Calb FLC)
CC(C)n1ncc2c(C(=O)N3CCN(Cc4ccc(Br)s4)CC3)cc(C3CC3)nc21	Tat export inh 53 (no result: Calb FLC)
O=C(N/N=C/c1ccccc1)c1ccc2c(c1)OCO2	none (no result: E coli growth-2)
C=CCCC(Cc1ccc(F)cc1)C(=O)OC(CNC(=O)C(CC=C)CC(=O)NC(CO)Cc1ccccc1)c1ccccc1 (stereo not drawn)	none (no result: phage Ecoli inh, E coli growth-1, AddAB inh, Tat export inh, Calb FLC)
COc1ccc(N2CCN(C(=O)CSc3nnc4c(C)cc5c(C)cc(C)cc5n34)CC2)cc1	E coli growth-1 94, AddAB inh 96 | AddAB conf inactive | RecBCD counter inactive | bact viab count inactive
O=C1C=C(O)c2c(O)cc(O)c(O)c2C1=O	AddAB inh 13 | AddAB conf 14 | RecBCD counter 9.8 | bact viab count inactive
CCCCN1C(=O)/C(=C2/Sc3ccccc3N2C)SC1=Nc1ncn[nH]1	none (no result: phage Ecoli inh, E coli growth-1, AddAB inh, Tat export inh, Calb FLC)
COC(=O)c1ccc(C=Cc2c(-c3ccc(OC)cc3)oc3ccc(N4CCOCC4)cc23)cc1	none (no result: phage Ecoli inh, E coli growth-1, AddAB inh, Tat export inh, Calb FLC)
O=C(O)CN1C(=O)/C(=C\c2cc([N+](=O)[O-])ccc2OCc2ccccc2Cl)SC1=S	E coli growth-2 0.54
Cc1nnc(NC(=O)c2c(-c3ccccc3Cl)noc2C)s1	Calb FLC 83
COc1ccc(NC(=O)CSc2nc3ncccc3[nH]2)cc1OC	AddAB inh 13 | AddAB conf inactive | RecBCD counter inactive | bact viab count inactive
C=CCc1cccc(C=NNC(=O)c2ccccc2OC)c1O	none (no result: phage Ecoli inh, E coli growth-1, AddAB inh, Tat export inh, Calb FLC)
Cc1ccc(CCNC(=O)c2cc(S(=O)(=O)N3CCOCC3)cn2C)cc1	none
O=C(NN=Cc1ccccc1[N+](=O)[O-])c1ccc(COc2ccccc2-c2ccccc2)cc1	none (no result: phage Ecoli inh, E coli growth-1, AddAB inh, Tat export inh, Calb FLC)
O=C(Nc1ncccn1)c1ccc([N+](=O)[O-])o1	phage Ecoli inh 14, AddAB inh 60, E coli growth-2 0.49 | AddAB conf 96 | RecBCD counter 5.6 | bact viab count inactive
COc1cc(C(=O)NC(=S)NNC(=O)c2cnccn2)cc(OC)c1OC	none
Cc1ccc(CNC(=O)C(=O)NCC2OCCN2S(=O)(=O)c2cccs2)cc1 (stereo not drawn)	E coli growth-1 87, AddAB inh 95 | AddAB conf inactive | RecBCD counter inactive | bact viab count inactive
O=C(NN=Cc1cccc(OC(=O)c2cccc(Br)c2)c1)c1ccncc1	none (no result: phage Ecoli inh, E coli growth-1, AddAB inh, Tat export inh, Calb FLC)
CCOC(=O)C=C1CN(Cc2cc(OC)c(OC)c(OC)c2)S(=O)(=O)c2ccccc21	none (no result: phage Ecoli inh, E coli growth-1, AddAB inh, Tat export inh, Calb FLC)
Cc1cc(C)c(S(=O)(=O)N2CCOC2CNC(=O)C(=O)NCc2cccnc2)c(C)c1 (stereo not drawn)	E coli growth-1 34, AddAB inh 54, Calb FLC inconclusive | AddAB conf inactive | RecBCD counter inactive | bact viab count inactive
COc1cccc2c(SCC(=O)N/N=C/c3ccc(O)c(O)c3)cc(C)nc12	Calb FLC 92 (no result: E coli growth-2)
N#CCCn1c(=O)n(CCC#N)c2ccccc21	none
CC(CCc1ccccc1)=NNC(=O)C(=O)Nc1cccc(Cl)c1	none (no result: phage Ecoli inh, E coli growth-1, AddAB inh, Tat export inh, Calb FLC)
CC(C)N1CCc2c(sc(NC(=O)c3cc4cc([N+](=O)[O-])ccc4s3)c2C(N)=O)C1	none (no result: E coli growth-1, AddAB inh)
CC(=NNC(=O)C1CC1)c1ccc2c(c1)OCCO2	none (no result: phage Ecoli inh, E coli growth-1, AddAB inh, Tat export inh, Calb FLC)
COc1ccc(C(=O)NN=Cc2sc(=O)n(Cc3cccc(C(=O)O)c3)c2Cl)cc1	none (no result: phage Ecoli inh, E coli growth-1, AddAB inh, Tat export inh, Calb FLC)
CC(=NNC(=O)COc1ccc(C(C)(C)C)cc1)c1ccccc1	none (no result: phage Ecoli inh, E coli growth-1, AddAB inh, Tat export inh, Calb FLC)
Cc1cccc(C(=O)O/N=C/c2c(N3CCOCC3)n(C)c3ccccc23)c1	Calb FLC 83 (no result: phage Ecoli inh, E coli growth-2, Tat export inh)
CCCC(=O)NC(c1ccc2c(c1)OCO2)c1cc(Cl)c2cccnc2c1O (stereo not drawn)	E coli growth-1 24, AddAB inh 23 (no result: phage Ecoli inh) | AddAB conf 21 | RecBCD counter 22 | bact viab count inactive
CCC(C)Sc1ccc(C2C3C(=O)N(C)C(=O)C3[C@]3(C(=O)OC)CCCCN23)cc1 (stereo partly drawn)	none (no result: phage Ecoli inh, E coli growth-1, AddAB inh, Tat export inh, Calb FLC)
O=C(Nc1ccc([N+](=O)[O-])cc1)c1cccc(S(=O)(=O)Nc2cccnc2)c1	none (no result: E coli growth-2)
COc1ccc(C(NC(C)=O)c2ccc3cccnc3c2O)c(OC)c1 (stereo not drawn)	AddAB inh 12 (no result: phage Ecoli inh) | AddAB conf inactive | RecBCD counter 6.8 | bact viab count inactive
COC(=O)[C@H](C)NC(=O)NC(C)CCc1ccccc1 (stereo partly drawn)	none
Cc1cc(C)nc(N=C(NC(=O)Nc2ccc(Cl)c(Cl)c2)Nc2ccccc2)n1	none (no result: phage Ecoli inh, E coli growth-1, AddAB inh, Tat export inh, Calb FLC)
Fc1ccccc1-n1cn[nH]c1=S	E coli growth-1 53, AddAB inh 95 | AddAB conf inactive | RecBCD counter inactive | bact viab count inactive
O=C(Nc1nc(-c2ccccn2)cs1)c1cc2ccccc2o1	Calb FLC 99
CCOC(=O)N1CCN(C(=O)CCCn2c(=S)[nH]c3ccsc3c2=O)CC1	E coli growth-1 24, AddAB inh 25 | AddAB conf inactive | RecBCD counter inactive | bact viab count inactive
